# Most compounds without a hit are left out; they make up all but 4.8% or so of the library.
# hgDAF12 agonist – agonists of H. glycines DAF-12 nuclear receptor | HEK293 GAL4-hgDAF12 UAS-luciferase reporter, agonist luminescence; normalized to butyrate control | activation, % at 6.8 µM | hit rate 1.8% among 370,000 | AID 687014;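 active means activation above a cutoff set at the mean of all screened compounds plus 3 SD, cut at about 10% in these data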;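 further: 0% = DMSO wells and 100% = sodium butyrate wells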
# hcDAF-12 act – activates DAF-12 receptor from parasite H. contortus. HEK293 hcDAF-12 lit1-tk-luc reporter, luminescence; 0% DMSO, 100% Δ7-dafachronic acid. activation, % at 6.8 µM. hit rate 1.4% among 370,000. AID 652067;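 active means activation above the mean of all tested compounds plus 3 SD, cut at about 5.5% in these data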;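 further: 100% = response to 3 µM Δ7-dafachronic acid high control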
# ssDAF-12 act – activators of S. stercoralis DAF-12 nuclear receptor. hit rate 1% among 370,000. activation, % at 6.8 µM. AID 652126. HEK293 ssDAF-12/GRIP1 lit1-tk-luc reporter, luminescence; % of 3 µM dafachronic acid response;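 active means activation above the mean over all tested compounds plus 3 SD, cut at about 0.9% in these data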;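 further: 0% = DMSO-only wells and 100% = 3 µM delta7-dafachronic acid wells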
# DAX1 inh-1 – NR0B1 (DAX1) inhibition; AID 504766; hit rate 0.99% among 340,000; inhibition, % at 6.75 µM; HEK293 Gal4-DAX1 luciferase reporter, luminescence; P51843;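 active means inhibition above the mean over all tested compounds plus 3 SD, cut at about 4.2% in these data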;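 further: 0% = DAX1-transfected cells with DMSO and 100% = empty-vector control cells with DMSO; inhibition shows as a rise in luminescence from relieved DAX1 repression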
# Target sequence (P51843 207-470 limits assumed): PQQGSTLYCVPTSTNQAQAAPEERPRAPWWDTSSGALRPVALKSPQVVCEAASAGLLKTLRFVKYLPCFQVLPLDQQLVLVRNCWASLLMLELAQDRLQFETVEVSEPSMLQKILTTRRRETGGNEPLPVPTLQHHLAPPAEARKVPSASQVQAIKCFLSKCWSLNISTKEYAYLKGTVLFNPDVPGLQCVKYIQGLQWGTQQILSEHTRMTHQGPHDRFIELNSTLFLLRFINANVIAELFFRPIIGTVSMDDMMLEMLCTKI
# DAX1 inh-2 – blocks DAX1 repression of SF-1 activated StAR promoter; HEK293T StAR-luciferase reporter, SF-1/DAX-1 repression relief; inhibition, % at 6.8 µM; hit rate 1.1% among 370,000;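 active means inhibition above the mean over all tested compounds plus 3 SD, cut at about 3.6% in these data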;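 further: 0% = DAX-1 cells with DMSO and 100% = cells lacking DAX-1 with DMSO; higher inhibition means more luminescence from relief of DAX-1 repression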
# SMARCA2 act – increases SMARCA2 function in MMTV reporter cells; MG213 cells, MMTV-luciferase reporter, dexamethasone, overnight; activation, % at 9.1 µM; hit rate 1% among 370,000; AID 652017; in the data active means activation above about 7.8%;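 further: 0% = vehicle wells and 100% = reference activator wells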
# LXRb hcDAF ctr – LXR-beta agonism as hcDAF-12 counter-screen; 3,400 tested, under 10 active; AID 743027; shares compounds with hcDAF-12 act; HEK293 Gal4-LXR tk-luc reporter, luminescence, 24 h; normalized: DMSO 0%, positive control 100%; activation, % at 6.8 µM;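 active means mean percent activation of the reporter above a cutoff set as the average over tested compounds plus their standard deviation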
# Target sequence (P55055 whole entry, looked up, the tested form may be a part): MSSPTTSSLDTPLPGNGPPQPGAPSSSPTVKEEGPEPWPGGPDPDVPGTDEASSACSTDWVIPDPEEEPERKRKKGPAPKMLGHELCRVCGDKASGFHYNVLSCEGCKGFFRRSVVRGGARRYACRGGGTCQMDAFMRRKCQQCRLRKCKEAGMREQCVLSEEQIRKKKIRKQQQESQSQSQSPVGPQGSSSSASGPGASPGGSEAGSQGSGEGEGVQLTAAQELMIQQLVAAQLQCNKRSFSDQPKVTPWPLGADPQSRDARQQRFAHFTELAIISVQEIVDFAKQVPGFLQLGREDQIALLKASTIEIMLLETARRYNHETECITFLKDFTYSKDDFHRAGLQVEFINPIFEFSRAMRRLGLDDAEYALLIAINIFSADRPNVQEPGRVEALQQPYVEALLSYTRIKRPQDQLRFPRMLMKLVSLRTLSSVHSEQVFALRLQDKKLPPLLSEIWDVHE
# hcDAF12 conf – confirmation of H. contortus DAF-12 agonists; shares compounds with hcDAF-12 act; HEK293 hcDAF-12 lit1-tk-luc reporter, luminescence; % of Δ7-dafachronic acid response; activation, % at 6.8 µM; hit rate 61% among 3,400;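 active means mean activation across triplicate tests above the threshold derived from the earlier primary screen, cut at about 5.5% in these data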;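 further: 0% = DMSO only wells and 100% = 3 µM Δ7-dafachronic acid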
# The depositor's hits bear a star; · = no result shown.
SMILES,hgDAF12 agonist,hcDAF-12 act,ssDAF-12 act,DAX1 inh-1,DAX1 inh-2,SMARCA2 act,LXRb hcDAF ctr,hcDAF12 conf
O=C1NC[C@H](CCCCN2C[C@H](Cc3ccccc3)N(CCC3CCCCC3)C(=O)C2=O)N(CC2CCCCC2)C1=O,2.7,-0.1,-1.0,·,-1.0,4.2,·,·
COc1ccccc1NC(=O)N(C)C[C@@H]1OCc2cnnn2CCCC(=O)N([C@@H](C)CO)C[C@@H]1C,3.8,-2.3,-0.7,3.1,2.1,-0.8,·,·
O=C(COc1ccccc1Cl)Nc1ccc(Cl)cn1,15.2*,9.0*,1.4*,1.6,2.6,4.4,1.4,10.8*
COc1ccc(NC(=O)C2Cc3c(-c4ccc(NC(C)=O)cc4)ccnc3O2)cn1 (stereo not given),1.5,-1.6,-1.1,·,-1.1,-1.9,·,·
COC(=O)c1cc(-c2ccc(-c3ccccc3)c(F)c2)c(=O)n2c1CCC2,0.3,-1.0,-1.0,·,0.1,0.1,·,·
CC(=O)c1ccc(OCC(=O)NC2CCCN(Cc3ccccc3F)C2)cc1 (stereo not given),0.5,0.7,-1.1,0.1,-0.1,-0.9,·,·
Nc1ccccc1SSc1ccccc1N,4.0,10.5*,-0.1,0.5,-1.1,3.9,0.2,5.3
C(=N\Nc1nncc2ccccc12)/c1ccccc1,8.4,7.7*,0.3,3.1,1.8,4.8,1.9,13.6*
CCCCn1nnnc1NCc1ccc(OC)c(OC)c1,0.4,8.5*,-1.7,-1.9,-0.7,-1.1,-0.2,1.2
Cc1ccc(C(=O)Nc2ncc(Cc3ccccc3)s2)o1,7.0,11.9*,0.5,-0.9,3.8*,7.1,1.6,8.4*
CCOc1ccc2nc(C(C)O)[nH]c2c1 (stereo not given),0.8,-0.1,-0.3,4.2,-0.5,1.9,·,·
C/C(=N\NC(=O)c1ccccc1O)C1C(=O)c2ccccc2C1=O,10.3,6.9*,-0.1,1.5,2.5,4.9,0.4,2.8
Clc1ccc(-c2csc(N3CCOCC3)n2)cc1,10.2,1.4,-0.7,0.8,1.7,2.9,·,·
COc1cc(/C=C/C(=O)C2C(=O)C=C(C)OC2=O)cc(OC)c1O (stereo not given),-1.7,3.0,0.4,-0.2,0.1,-0.4,·,·
COc1cccc(NC(=O)C2(S(=O)(=O)c3ccc(Cl)cc3)CC2)c1,-0.1,-1.9,-2.1,0.8,-0.4,0.4,·,·
C[C@H](O)[C@@H]1CN2CCc3c([nH]c4c(-c5ccccc5)cccc34)[C@@H]2C[C@@H]1N(C)C(=O)Nc1ccccc1,-0.4,0.8,-0.7,·,0.9,-0.6,·,·
CSCCC(NC(C)=O)C(=O)Oc1ccc2c3c(c(=O)oc2c1)CCCC3 (stereo not given),-2.1,-1.1,-1.8,-0.5,-0.6,-2.7,·,·
O=c1cc(O)nc(SCc2ccccc2)[nH]1,-2.4,6.7*,-1.6,1.0,0.2,-2.2,0.0,1.8
NC(=O)c1ccccc1OCc1nc2ccccc2s1,12.7*,13.8*,0.4,2.1,2.0,3.7,1.3,13.6*
O=c1c(Sc2ccccc2)c(C(F)(F)F)[nH]n1-c1ccccc1,-3.6,0.2,-1.5,-0.5,-0.3,-1.4,·,·
COc1ccc(C(=O)Nc2ccc(N3CCN(C)CC3)cc2)cc1,7.9,1.8,0.9,2.2,1.6,5.8,·,·
CCOc1ccc(N=NC2C(=O)N(C(N)=S)N=C2C)cc1 (stereo not given),8.4,6.6*,0.9*,3.9,3.1,3.4,0.8,4.8
COc1ccccc1/C=N/N(C(C)=O)c1nc(-c2ccc(F)cc2)cs1,8.8,7.2*,1.2*,2.7,1.2,0.3,0.6,10.7*
COc1ccc(CNC(=O)C(=O)c2cn(CC(=O)N3CCCC3)c3ccccc23)cc1,0.7,7.2*,0.4,0.1,0.5,0.9,0.0,3.4
c1ccc(-c2nc3cc4ccccc4cc3[nH]2)nc1,8.8,8.8*,0.3,-3.3,1.7,4.7,1.6,11.2*
SMILES,hgDAF12 agonist,hcDAF-12 act,ssDAF-12 act,DAX1 inh-1,DAX1 inh-2,SMARCA2 act,LXRb hcDAF ctr,hcDAF12 conf
Cc1cccc(/C=C2\CCC(=C3SCCCS3)C2=O)c1,8.8,7.5*,-0.6,-3.7,2.5,4.3,1.0,7.6*
CC1CC2(C)C(=CC1=O)CCC1C2C(O)CC2(C)C1CCC2(O)C(=O)CO (stereo not given),-3.9,-0.5,-0.6,-0.4,-0.7,-1.2,·,·
CCOc1cc2c(cc1O)C(=NO)CC1C2CCC2(C)C(O)CCC12 (stereo not given),-7.3,2.0,-1.0,0.2,-0.7,-1.5,·,·
CCCCNc1ccc2c(c1)OC[C@@H](CC(C)C)NS2(=O)=O,-1.6,0.4,-1.4,·,-0.8,1.6,·,·
Cc1ccc(S(=O)(=O)CCC(=O)OCC(=O)c2c[nH]c3ccccc23)cc1,5.3,9.4*,0.4,-0.5,-0.7,-3.6,0.0,5.8*
COc1ccccc1-c1nnc(SCC(=O)N2CCCC2)o1,1.1,6.7*,1.4*,2.6,0.7,2.8,0.1,9.1*
O=C(O)Cc1ccc2ccc3ccccc3c2c1,1.4,8.5*,-0.3,·,0.2,-2.9,0.0,4.9
Cc1nnc(NC(=O)CSc2ccc(-c3ccco3)nn2)s1,-0.2,1.6,-1.5,0.5,-0.7,4.0,·,·
COc1ccccc1-c1noc(-c2cc(OC)c(OC)c(OC)c2)n1,-0.9,-2.0,-1.4,0.9,-0.4,-2.0,·,·
O=C(Nc1ccc(Cl)cc1)O[C@@H]1CC[C@@]23CCCN2C(=O)CCC[C@H]3C1,-2.1,-3.0,-1.9,·,·,·,·,·
CC(=O)c1ccc(NC(=O)c2onc(C)c2Cl)cc1,9.4,7.8*,-0.3,0.1,2.6,3.1,1.1,6.4*
CN1CCN(C(=S)NC(=O)c2cccc([N+](=O)[O-])c2)CC1,-1.2,-0.4,-1.2,0.1,0.9,6.7,·,·
CCOc1ccccc1NC(=O)CNC(=O)N1CC(=O)Nc2ccccc21,1.6,7.0*,-0.4,0.5,3.5,-1.8,-0.2,3.3
Cn1cc([C@]2(O)C(=O)N(c3ccccc3)c3ccccc32)c2ccccc21,-4.2,-1.2,-0.9,·,0.4,0.4,·,·
Cc1nc(-c2ccc(NC(=O)c3ccccc3)cc2)cs1,12.1*,6.7*,1.2*,-2.2,4.5*,3.5,1.8,8.0*
CC(=O)Nc1cccc(OCC(=O)NCCC2=CCCCC2)c1,0.4,-0.8,-1.2,-0.1,1.4,-2.3,·,·
CC(c1cc(F)ccc1O)c1c[nH]c2ccccc12 (stereo not given),2.5,6.7*,-0.3,·,-0.4,-2.0,-0.1,5.5
O=C(CSc1nnc(C2CC2)n1C1CC1)c1ccccc1F,0.9,-0.8,-1.2,-0.3,0.4,3.2,·,·
Cc1sc(NC(=O)c2ccc(Cl)s2)c(C(N)=O)c1C,13.5*,10.3*,2.0*,4.6*,2.3,0.2,1.1,14.1*

# Source: PubChem (The Scripps Research Institute Molecular Screening Center)
